Laboratory results as given in PMC9911399, “Two distinct binding modes provide the RNA-binding protein RbFox with extraordinary sequence specificity”.
Where a chain is given by its changes, count along the chain named. Over roughly 16,000 sequences, “ka relative to ugcaugu” has its median near 0.0091; the highest 2% begin near 0.032. The sample holds the highest values, similar sequences and a random draw of the others, so the mix is not that of the screen.

T1: RBFOX1 RRM (Homo sapiens, UniProt Q9NWB1 109-208)
T1 sequence: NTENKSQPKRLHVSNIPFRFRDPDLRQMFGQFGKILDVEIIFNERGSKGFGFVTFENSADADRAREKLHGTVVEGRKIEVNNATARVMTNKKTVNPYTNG

B1: GCAUUGC (DNA:RNA)
RNA: GGGAGACCGGAAUUCAGAUUGUCCGCAUUGCUUAAAUCCCGUCGUAGCCACCA
DNA 1: CAATCTGAATTCCGGTCTCCC
DNA 2: TGGTGGCTACGACGGGATT
B2: GUUAUGC (DNA:RNA)
RNA: B1 RNA with C26U, A27U, U28A
DNA 1: CAATCTGAATTCCGGTCTCCC
DNA 2: TGGTGGCTACGACGGGATT
B3: GUCAUGC (DNA:RNA)
RNA: B1 RNA with C26U, A27C, U28A
DNA 1: CAATCTGAATTCCGGTCTCCC
DNA 2: TGGTGGCTACGACGGGATT
B4: GCAUGCU (DNA:RNA)
RNA: B1 RNA with U29G, G30C, C31U
DNA 1: CAATCTGAATTCCGGTCTCCC
DNA 2: TGGTGGCTACGACGGGATT
B5: GUAUGCU (DNA:RNA)
RNA: B1 RNA with C26U, U29G, G30C, C31U
DNA 1: CAATCTGAATTCCGGTCTCCC
DNA 2: TGGTGGCTACGACGGGATT
B6: GAAUGCU (DNA:RNA)
RNA: B1 RNA with C26A, U29G, G30C, C31U
DNA 1: CAATCTGAATTCCGGTCTCCC
DNA 2: TGGTGGCTACGACGGGATT
B7: GCCAUGC (DNA:RNA)
RNA: B1 RNA with A27C, U28A
DNA 1: CAATCTGAATTCCGGTCTCCC
DNA 2: TGGTGGCTACGACGGGATT
B8: CGCAUGC (DNA:RNA)
RNA: B1 RNA with G25C, C26G, A27C, U28A
DNA 1: CAATCTGAATTCCGGTCTCCC
DNA 2: TGGTGGCTACGACGGGATT
B9: GGCAUGC (DNA:RNA)
RNA: B1 RNA with C26G, A27C, U28A
DNA 1: CAATCTGAATTCCGGTCTCCC
DNA 2: TGGTGGCTACGACGGGATT
B10: UGAGAAA (DNA:RNA)
RNA: B1 RNA with G25U, C26G, U28G, U29A, G30A, C31A
DNA 1: CAATCTGAATTCCGGTCTCCC
DNA 2: TGGTGGCTACGACGGGATT
B11: UCCUACG (DNA:RNA)
RNA: B1 RNA with G25U, A27C, U29A, G30C, C31G
DNA 1: CAATCTGAATTCCGGTCTCCC
DNA 2: TGGTGGCTACGACGGGATT
B12: AACCACA (DNA:RNA)
RNA: GGGAGACCGGAAUUCAGAUUGUCCAACCACAUUAAAUCCCGUCGUAGCCACCA
DNA 1: CAATCTGAATTCCGGTCTCCC
DNA 2: TGGTGGCTACGACGGGATT
B13: ACAUAGU (DNA:RNA)
RNA: B1 RNA with G25A, U29A, C31U
DNA 1: CAATCTGAATTCCGGTCTCCC
DNA 2: TGGTGGCTACGACGGGATT
B14: CGCCAUA (DNA:RNA)
RNA: B12 RNA with A25C, A26G, C30U
DNA 1: CAATCTGAATTCCGGTCTCCC
DNA 2: TGGTGGCTACGACGGGATT
B15: AUUUUUA (DNA:RNA)
RNA: B12 RNA with A26U, C27U, C28U, A29U, C30U
DNA 1: CAATCTGAATTCCGGTCTCCC
DNA 2: TGGTGGCTACGACGGGATT
B16: UGUUCCG (DNA:RNA)
RNA: B12 RNA with A25U, A26G, C27U, C28U, A29C, A31G
DNA 1: CAATCTGAATTCCGGTCTCCC
DNA 2: TGGTGGCTACGACGGGATT
B17: UCGUCCG (DNA:RNA)
RNA: B1 RNA with G25U, A27G, U29C, G30C, C31G
DNA 1: CAATCTGAATTCCGGTCTCCC
DNA 2: TGGTGGCTACGACGGGATT
B18: GCACGAA (DNA:RNA)
RNA: B1 RNA with U28C, U29G, G30A, C31A
DNA 1: CAATCTGAATTCCGGTCTCCC
DNA 2: TGGTGGCTACGACGGGATT
B19: GCACGUA (DNA:RNA)
RNA: B1 RNA with U28C, U29G, G30U, C31A
DNA 1: CAATCTGAATTCCGGTCTCCC
DNA 2: TGGTGGCTACGACGGGATT
B20: CGCACCG (DNA:RNA)
RNA: B12 RNA with A25C, A26G, C28A, A29C, A31G
DNA 1: CAATCTGAATTCCGGTCTCCC
DNA 2: TGGTGGCTACGACGGGATT
B21: GCACGAG (DNA:RNA)
RNA: B1 RNA with U28C, U29G, G30A, C31G
DNA 1: CAATCTGAATTCCGGTCTCCC
DNA 2: TGGTGGCTACGACGGGATT
B22: CCGCACG (DNA:RNA)
RNA: B12 RNA with A25C, A26C, C27G, A31G
DNA 1: CAATCTGAATTCCGGTCTCCC
DNA 2: TGGTGGCTACGACGGGATT
B23: ACGCACG (DNA:RNA)
RNA: B12 RNA with A26C, C27G, A31G
DNA 1: CAATCTGAATTCCGGTCTCCC
DNA 2: TGGTGGCTACGACGGGATT
B24: GCACGAU (DNA:RNA)
RNA: B1 RNA with U28C, U29G, G30A, C31U
DNA 1: CAATCTGAATTCCGGTCTCCC
DNA 2: TGGTGGCTACGACGGGATT
B25: UCGCACG (DNA:RNA)
RNA: B12 RNA with A25U, A26C, C27G, A31G
DNA 1: CAATCTGAATTCCGGTCTCCC
DNA 2: TGGTGGCTACGACGGGATT
B26: GCACACG (DNA:RNA)
RNA: B12 RNA with A25G, A26C, C27A, A31G
DNA 1: CAATCTGAATTCCGGTCTCCC
DNA 2: TGGTGGCTACGACGGGATT
B27: GCACGUG (DNA:RNA)
RNA: B1 RNA with U28C, U29G, G30U, C31G
DNA 1: CAATCTGAATTCCGGTCTCCC
DNA 2: TGGTGGCTACGACGGGATT
B28: UCGCACC (DNA:RNA)
RNA: B12 RNA with A25U, A26C, C27G, A31C
DNA 1: CAATCTGAATTCCGGTCTCCC
DNA 2: TGGTGGCTACGACGGGATT
B29: UUUCUCU (DNA:RNA)
RNA: B12 RNA with A25U, A26U, C27U, A29U, A31U
DNA 1: CAATCTGAATTCCGGTCTCCC
DNA 2: TGGTGGCTACGACGGGATT
B30: CAUGAAC (DNA:RNA)
RNA: B12 RNA with A25C, C27U, C28G, C30A, A31C
DNA 1: CAATCTGAATTCCGGTCTCCC
DNA 2: TGGTGGCTACGACGGGATT
B31: CGAUGUC (DNA:RNA)
RNA: B1 RNA with G25C, C26G, U29G, G30U
DNA 1: CAATCTGAATTCCGGTCTCCC
DNA 2: TGGTGGCTACGACGGGATT

target: T1, RBFOX1 RRM; assay: EMSA; HiTS-Eq, 1 nM pool, 10 min; buffer printed only for the single-RNA assays: 10 mM Tris pH 7.5, 150 mM NaCl, 3.4 mM EDTA, 0.001% NP-40, 30 C; conditions: tags: His6 N-terminal (pET28a); label: 5' 32P
How it was run: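 These values rest on relative association constants, computed from read-count changes of each RNA species versus the control reaction and normalised to the cognate motif. Reads came from free RNA recovered by 8% native PAGE after purified RbFox RRM (wild type or mutant) at increasing concentrations was equilibrated for 10 min in 50 µL with 1 nM of a 5′-radiolabelled pool with 7 randomized nucleotides and DNA-annealed flanks.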

Row | Binder | binding signal
1 | B1 | 0.0184 KA relative to UGCAUGU
2 | B2 | 0.0151 KA relative to UGCAUGU
3 | B3 | 0.0144 KA relative to UGCAUGU
4 | B4 | 0.779 KA relative to UGCAUGU
5 | B5 | 0.018 KA relative to UGCAUGU
6 | B6 | 0.0201 KA relative to UGCAUGU
7 | B7 | 0.0131 KA relative to UGCAUGU
8 | B8 | 0.895 KA relative to UGCAUGU
9 | B9 | 0.627 KA relative to UGCAUGU
10 | B10 | 0.016 KA relative to UGCAUGU
11 | B11 | 0.00598 KA relative to UGCAUGU
12 | B12 | 0.00121 KA relative to UGCAUGU
13 | B13 | 0.00187 KA relative to UGCAUGU
14 | B14 | 0.00265 KA relative to UGCAUGU
15 | B15 | 0.00169 KA relative to UGCAUGU
16 | B16 | 0.0186 KA relative to UGCAUGU

Row | Binder | binding signal
17 | B17 | 0.016 KA relative to UGCAUGU
18 | B18 | 0.0197 KA relative to UGCAUGU
19 | B19 | 0.0281 KA relative to UGCAUGU
20 | B20 | 0.00744 KA relative to UGCAUGU
21 | B21 | 0.0362 KA relative to UGCAUGU
22 | B22 | 0.0481 KA relative to UGCAUGU
23 | B23 | 0.0314 KA relative to UGCAUGU
24 | B24 | 0.0227 KA relative to UGCAUGU
25 | B25 | 0.0586 KA relative to UGCAUGU
26 | B26 | 0.00843 KA relative to UGCAUGU
27 | B27 | 0.0821 KA relative to UGCAUGU
28 | B28 | 0.0108 KA relative to UGCAUGU
29 | B29 | 0.0126 KA relative to UGCAUGU
30 | B30 | 0.00509 KA relative to UGCAUGU
31 | B31 | 0.0174 KA relative to UGCAUGU
